SW480 rereplic – DNA re-replication induction in SW480 cells; Potency, µM (doses to about 46.1 µM), for inactives: top-dose re-replication activation, hits mostly activators; SW480 DNA re-replication, Hoechst DNA content imaging, 48 h; 340,000 compounds, 1.8% hits; AID 624297; further: potency means the concentration at half of the fitted maximal effect; % of control where 0% means no effect; nearly all actives have a fitted effect of over 55% in size
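SW480 cells exposed to compounds for 48 hr at 37 C, 5% CO2, then Hoechst-stained 40 min. Nuclear DNA content imaged by fluorescence scanning (405 nm excitation, 500-530 nm emission); re-replication scored as increased high-intensity nuclei.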
KCNH2 3.1 block – inhibitors of human KCNH2 3.1 potassium channel isoform; U2OS KCNH2 3.1, thallium flux FluxOr; hits give low values; activity change, % (tested at about 1.8 µM); 340,000 compounds, 0.95% hits;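 active means maximum activity change below -70%; inconclusive means maximum activity change from -70% to -50%; inactive means maximum activity change above -50%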;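 further: thallium influx rate constant from kinetic fluorescence after stimulation buffer; on the % scale 0 is the no-effect control and ±100 the full control effect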
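Channel expression came from 3.1 mutant virus (1.77 x 10^8 /mL) applied to suspended U2OS cells for 4 h. Flux was tracked with FluxOr dye plus Red40 quencher, and kinetic rate constants normalized to controls.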
MCF10A rerep – induces DNA re-replication in MCF 10a normal breast cells | 350,000 compounds, 2.9% hits | MCF 10A DNA re-replication, Hoechst nuclear intensity, 48 h | Potency, µM (top dose mostly 46.1 µM), for inactives: at the highest dose activity, positive = re-replication, actives largely listed as activators | AID 624296; further: potency means the concentration at half of the fitted maximal effect; % of control where 0% means no effect; nearly all actives have a fitted effect of over 50% in size
KCNH2 WT inh – blocks the wildtype human KCNH2 potassium channel; Q12809; U2OS, BacMam KCNH2, thallium flux FluxOr; hits give low values; activity change, % at 1.84 µM; 340,000 compounds, 0.37% hits; AID 720551;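 active means maximum activity change below -70%; inconclusive means maximum activity change between -70% and -50%; inactive means maximum activity change above -50%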; further: on the % scale 0 is the no-effect control and ±100 the full control effect
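U2OS cells transduced with wild-type KCNH2 virus are loaded with FluxOr dye for 45 min, and thallium flux is measured in kinetic reads before and after stimulation buffer. Rate constants are normalized to DMSO controls.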
KB-V1 cytotox – KB-V1 MDR subline cytotoxicity | 400,000 compounds, 3.4% hits | Potency, µM (doses to about 46.1 µM), hits mostly cytotoxic | KB-V1 MDR cells viability, CellTiter-Glo, 72 h | AID 1347076; further: potency means the concentration at half of the fitted maximal effect; on the % scale 0 is the no-effect control and ±100 the full control effect; nearly all actives have a fitted effect of over 60% in size
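KB-V1, DMEM (no phenol red) + 10% FBS; cpd pin-transferred, titration series; 72 h, 37 degrees C; CellTiter-Glo, luminescence. Data normalized, curve-fit.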
KB-3-1 tox – KB-3-1 parental cell cytotoxicity; KB-3-1 viability, CellTiter-Glo ATP luminescence, 72 h; Potency, µM (series often up to 46.1 µM), usual class: cytotoxic; 400,000 compounds, 1.4% hits; further: potency means the concentration at half of the fitted maximal effect; on the % scale 0 is the no-effect control and ±100 the full control effect; nearly all actives have a fitted effect of over 60% in size
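Using CellTiter-Glo luminescence, growth of non-resistant KB-3-1 adenocarcinoma cells is assessed 72 h after pin-tool compound addition at 37 °C. Normalized responses across the concentration series yield fitted curves.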
The depositor's hits bear a star; i = inactive; ? = inconclusive; . = not tested or not shown; ! = a repeat was not active; [ ] = remark or other dose. Shown are actives, neighbours in structure and some others; about 7.6% of the full set was active somewhere. Unless noted, the call rests on the fitted dose curve; in most records, active means well fitted curve in the direction sought with a large enough effect; inconclusive means small, poorly fitted or top-dose-only effect, or another doubt; inactive means no such curve, though single readings can be large; an effect the other way counts as inactive or inconclusive.

SMILES	SW480 rereplic	KCNH2 3.1 block	MCF10A rerep	KCNH2 WT inh	KB-V1 cytotox	KB-3-1 tox
C[C@H]1O[C@@H](OC2CC[C@]3(C=O)[C@H]4CC[C@]5(C)[C@@H](C6=CC(=O)OC6)CC[C@]5(O)[C@@H]4CC[C@]3(O)C2)CC2OC(C)(C)OC21 (stereo not given in full)	?	-11	?	-2	?	?
CCOC(=O)C1(CCc2ccccc2)CCN(Cc2ccc(NC(C)=O)cc2)CC1	13%	-6	16%	-3	i	i
Clc1ccc([C@H](Cn2ccnc2)OCc2csc3c(Cl)cccc23)c(Cl)c1	0%[20.6 µM]	.	4%[20.6 µM]	.	.	.
C[C@H]1C=CC(=O)O[C@H]1c1ccccc1	-7%[9.22 µM]	-6	?	-2	?	21µM*
CCN(CC)CCNCC(=O)Nc1ccc(Cl)cc1C(=O)c1ccccc1	7%	-95*	7%	-87*	i	i
CN(C)/C=c1\sc2c(C#N)cc(C(=O)c3ccc(Br)cc3)n2c1=O	0%	10	?	-5	i	i
NC(=O)CN1CC(O)CC1=O (stereo not given)	-2%	.	1%	.	.	.
COc1cccc(C(c2nnnn2Cc2ccccc2)N2CCC(n3c(=O)[nH]c4ccccc43)CC2)c1OC (stereo not given)	.	.	.	.	18µM*	?
CCOC(=O)[C@]12Cc3cc(OC)c(OC)cc3[C@H]1N(Cc1ccccc1)C(=O)c1ccccc12	-4%	-6	11%	-15	?	i
COCCNC(=O)c1c(N)n(Cc2ccco2)c2nc3ccccc3nc12	-1%	-5	-7%	0	i	i
COc1ccc(C2/C=C\CN(C(=O)Oc3ccc(C(F)(F)F)cc3)CC(=O)N2Cc2ccc(F)cc2)cc1 (stereo not given)	22%	11	?	-4	i	i
CN1C[C@H](C(=O)N[C@]2(C)O[C@@]3(O)[C@@H]4CCCN4C(=O)[C@H](Cc4ccccc4)N3C2=O)CC2c3cccc4[nH]cc(c34)C[C@H]21 (stereo not given in full)	0.35µM*!	-1	?	3	i	i
COCCCn1c(N)c(C(=O)OC(C)COC)c2nc3ccccc3nc21 (stereo not given)	3%	-7	5%	5	?	i
CC1=CC(O)C(O)C2(C)C1CC1OC(=O)CC3C(C)C(O)C(=O)C2C13CO (stereo not given)	?	2	0%	-15	i	18µM*
Clc1ccc(Cl)cc1	1%	.	-1%	.	.	.
Cc1ccccc1-n1c(O)c(C=Nc2ccc(N(C)C)cc2)c(=O)[nH]c1=O	?	4	15%	-9	2.3µM*	i
COc1ccc(/C=C2\Oc3cc(OC(=O)N4CCOCC4)ccc3C2=O)c(OC)c1	?	-5	-3%	-7	i	i
Cc1cccc(C)c1NC(=O)c1cccn(Cc2ccc3c(c2)OC(F)(F)O3)c1=O	2%	-18	?	-2	?	?
Cc1nn(-c2ccccc2)c(Cl)c1/C=C(\CC(=O)O)c1nc2ccccc2s1	-8%	-1	2%	-3	i	i
O=C1C2CC=CCC2C(=O)N1SC(Cl)(Cl)Cl (stereo not given)	6.7µM*	.	4.2µM*	.	.	.
O=c1ccc2cc(O[C@@H]3O[C@@H](CO)[C@H](O)[C@@H](O)[C@@H]3O)c(O)cc2o1	?	0	18µM*	-25	i	i
COc1cc2c(cc1OC)-c1c(OC)c(OC)c(OC)c3ccnc(c13)C2=O	8.2µM*	18	?	0	?	i
CC(C)(C)c1ccc(C(=O)NC(=S)Nn2cnnc2)cc1	1%	-8	?	-1	i	i
O=C(COc1ccc(S(=O)(=O)N2CCOCC2)cc1)N1CCN(Cc2ccc3c(c2)OCO3)CC1	-14%	8	22%	2	16µM*	i
CCOc1ccc(CN2C(=O)c3ccccc3Sc3ccc(C(=O)N4CCC5(CC4)OCCO5)cc32)cc1	.	.	.	.	i	i
SMILES	SW480 rereplic	KCNH2 3.1 block	MCF10A rerep	KCNH2 WT inh	KB-V1 cytotox	KB-3-1 tox
O=C1NC(=O)C(=Cc2csc3ccccc23)C(=O)N1	0%	-180*	1%	-209*	i	i
O=C(Nc1nccs1)c1c(O)c2c(n(Cc3ccco3)c1=O)CCCC2	-14%	-29	10%	8	12µM*	?
O=C(c1ccc(N2CCCCCC2)c([N+](=O)[O-])c1)N1CCC2(CC1)OCCO2	17%	3	23µM*	-14	?	i
CC1CC2C(C(O)CC3(C)C(O)CCC23)C2(C)CCC(=O)C=C12 (stereo not given)	6%	8	7%	-5	6.5µM*	12µM*
COC(=O)c1cn(S(=O)(=O)c2ccccc2)c2ccccc12	?	2	26µM*	2	i	i
CCCCOCCCn1c(N)c(C(=O)OC(C)COC)c2nc3ccccc3nc21 (stereo not given)	0%	-7	1%	1	i	i
COC(=O)C1=C(c2ccc(-c3ccccc3)c(F)c2)C[C@@H]2CC[C@H]1N2C(=O)NCCOc1ccccc1Cl	?	0	1%	-16	21µM*	?
COc1ccc(NC(=O)CN(C)S(=O)(=O)c2ccc3[nH]c(=O)oc3c2)cc1	?	11	4%	4	i	i
CN(C)C(=O)Oc1ccc(OCc2nc3ccccc3[nH]2)cc1	0%	3	8%	-4	12µM*	?
CCOc1cc(-c2nc3c(C)cccn3c2NCC2CCCO2)ccc1O (stereo not given)	-3%	3	0%	2	5.2µM*	i
Cc1cccc(N2C(=O)NC(=O)/C(=C\c3cc(C)n(-c4sc5c(c4C#N)CCCC5)c3C)C2=O)c1C	-29%	-3	21µM*	0	?	i
COc1ccc(-c2nc3ccc(C(=O)N4CCC5(CC4)OCCO5)cc3nc2-c2ccc(OC)cc2)cc1	23µM*	0	?	3	i	i
Cc1ccc(N=Nc2cc(C)ccc2N)cc1	7%	-8	?	-12	i	i
C[C@H]1CN(C2CCC(C#N)(c3ccc(F)cc3)CC2)CC[C@@]1(C(=O)O)c1ccccc1 (stereo not given in full)	-11%[20.6 µM]	.	-1%[20.6 µM]	.	.	.
O=C1/C(=C/c2ccccc2)C[C@@]2(O)[C@H]3Cc4ccc(O)c5c4[C@@]2(CCN3CC2CC2)C1O5 (stereo not given in full)	?	?	4.6µM*	-2	7.3µM*	?
O=C1CCCc2c1nc(-c1ccccc1)n2O	0%	-8	2%	-10	i	i
CN1[C@@H]2CC[C@H]1CC(OC1c3ccccc3CCc3ccccc31)C2 (stereo not given in full)	3.2µM*!	-36	-2%	56	?	i
